PubChem BioAssay
Active and inactive are the calls of the source. Unless noted, how the calls were made is not given here.

Legend:
[1] = compounds binding Alexa647 anti-His antibody – biochemical, small-molecule microarray, 635 nm fluorescence, artefact control for SMM control protein annotation, primary screen (AID 1128); conditions: higher = more signal;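 further: score merges feature fluorescence with signal-to-noise for each printed compound spot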
[2] = system: Human papillomavirus type 1a E7 protein (residues 1-88); test: HPV1a E7 small-molecule binders, primary screen, biochemical, small-molecule microarray, residues 1-88, 635 nm (AID 1129); conditions: small-molecule microarray binding, fluorescence 635 nm; higher = more signal
[3] = molecular target: Focal adhesion kinase 1 (Homo sapiens) (UniProt Q05397); test: PTK2 protein binding on printed compound slides – biochemical, small-molecule microarray, 635/667 nm fluorescence, BSA, DTT, primary screen (AID 1130); conditions: 635 nm fluorescence, higher = more signal;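 further: composite of spot emission at 667 nm and signal to noise over triplicate slides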
Sequence of Focal adhesion kinase 1 (Homo sapiens) (Q05397 whole entry, looked up): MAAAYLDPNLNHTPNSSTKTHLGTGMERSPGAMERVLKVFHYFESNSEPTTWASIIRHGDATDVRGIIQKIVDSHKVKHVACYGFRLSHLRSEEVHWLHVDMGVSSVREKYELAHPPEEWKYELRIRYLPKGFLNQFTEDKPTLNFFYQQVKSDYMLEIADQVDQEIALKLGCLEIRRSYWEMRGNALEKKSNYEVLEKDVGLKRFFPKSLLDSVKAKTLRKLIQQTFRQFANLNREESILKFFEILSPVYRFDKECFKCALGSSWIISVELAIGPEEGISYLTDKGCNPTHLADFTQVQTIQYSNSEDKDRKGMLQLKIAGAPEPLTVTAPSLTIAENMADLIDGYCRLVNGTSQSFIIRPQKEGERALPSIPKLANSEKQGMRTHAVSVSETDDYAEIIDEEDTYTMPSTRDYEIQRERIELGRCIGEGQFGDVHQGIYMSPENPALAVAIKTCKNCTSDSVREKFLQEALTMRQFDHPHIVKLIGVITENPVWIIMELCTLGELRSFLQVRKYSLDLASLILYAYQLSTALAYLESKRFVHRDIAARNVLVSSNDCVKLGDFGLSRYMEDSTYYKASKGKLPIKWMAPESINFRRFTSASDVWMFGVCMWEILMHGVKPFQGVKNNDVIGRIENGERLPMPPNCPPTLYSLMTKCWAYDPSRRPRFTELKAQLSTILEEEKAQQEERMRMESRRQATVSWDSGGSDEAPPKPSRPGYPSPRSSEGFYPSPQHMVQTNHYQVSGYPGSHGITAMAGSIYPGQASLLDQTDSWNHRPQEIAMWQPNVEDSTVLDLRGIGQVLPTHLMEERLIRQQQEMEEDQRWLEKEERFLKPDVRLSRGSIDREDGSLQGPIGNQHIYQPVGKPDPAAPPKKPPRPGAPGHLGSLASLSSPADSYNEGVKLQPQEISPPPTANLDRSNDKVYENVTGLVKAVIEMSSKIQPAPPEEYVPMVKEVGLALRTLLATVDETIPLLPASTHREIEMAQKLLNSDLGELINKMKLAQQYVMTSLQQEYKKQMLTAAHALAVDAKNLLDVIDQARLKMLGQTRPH

[4] = system: Fibrinogen (Alexa647-labelled); test: Alexa647-fibrinogen binding to printed small molecules – biochemical, small-molecule microarray, 635/667 nm fluorescence, artefact control for SMM control-protein annotation, profiling panel (AID 1131); conditions: fibrinogen-A647 binding fluorescence, higher = more signal;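 further: z-score merges 667 nm fluorescence with per-spot signal-to-noise over triplicate slides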
[5] = molecular target: Follistatin (Homo sapiens) (UniProt P19883); test: FST protein binding to printed compounds – biochemical, small-molecule microarray, 635/667 nm fluorescence, primary screen (AID 1132); conditions: 635 nm fluorescence, higher = more signal
Sequence of Follistatin (Homo sapiens) (P19883 whole entry, looked up): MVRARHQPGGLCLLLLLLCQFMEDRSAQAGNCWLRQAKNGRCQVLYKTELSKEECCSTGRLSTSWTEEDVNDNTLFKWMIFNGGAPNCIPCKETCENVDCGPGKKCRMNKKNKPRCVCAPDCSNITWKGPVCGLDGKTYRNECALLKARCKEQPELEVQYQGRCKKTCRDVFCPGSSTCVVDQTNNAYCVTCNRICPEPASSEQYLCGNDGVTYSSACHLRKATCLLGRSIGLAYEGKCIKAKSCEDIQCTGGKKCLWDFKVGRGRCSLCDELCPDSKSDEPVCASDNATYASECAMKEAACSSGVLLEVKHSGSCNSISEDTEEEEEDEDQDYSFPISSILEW

[6] = molecular target: Fibroblast growth factor 2 (Homo sapiens) (UniProt P09038); test: basic fibroblast growth factor binding to printed compounds – biochemical, small-molecule microarray, 635/667 nm fluorescence, primary screen (AID 1133); conditions: FGF2, fluorescence 635/667, higher = more signal
Sequence of Fibroblast growth factor 2 (Homo sapiens) (P09038 whole entry, looked up): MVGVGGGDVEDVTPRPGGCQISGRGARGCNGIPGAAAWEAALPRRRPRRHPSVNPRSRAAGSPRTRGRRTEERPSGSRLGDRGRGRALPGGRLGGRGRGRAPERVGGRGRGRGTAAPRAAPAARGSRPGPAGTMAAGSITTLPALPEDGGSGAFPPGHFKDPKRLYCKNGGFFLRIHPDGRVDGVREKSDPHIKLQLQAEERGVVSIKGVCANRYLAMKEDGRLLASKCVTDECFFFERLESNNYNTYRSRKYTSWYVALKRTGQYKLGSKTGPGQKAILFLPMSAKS

[7] = JC-1 mitochondrial potential readout, lung cancer cells – cell-based, A549, JC-1 fluorescence, basal, 24 h, 100 nL, profiling panel (AID 1138); conditions: higher = more signal;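 further: A549 lung adenocarcinoma cells under basal conditions with no added stimulus; test concentration not given here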
[8] = system: Lefty1; test: Lefty1 protein binding to printed compounds – biochemical, small-molecule microarray, 635/667 nm fluorescence, primary screen (AID 1139); conditions: fluorescence 635/667, higher = more signal
[9] = system: wheat germ agglutinin (Triticum aestivum), Alexa647-labelled; test: Alexa647-WGA lectin binding to printed small molecules – biochemical, small-molecule microarray, 635/667 nm fluorescence, artefact control for SMM control-protein annotation, profiling panel (AID 1140); conditions: WGA-A647 binding, 635 nm fluorescence, higher = more signal;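 further: score merges 667 nm feature emission with signal to noise over triplicate slides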
[10] = molecular target: Luciferin 4-monooxygenase (Photinus pyralis) (UniProt P08659); test: inhibition of purified Photinus pyralis luciferase – biochemical, luminescence, purified enzyme, 2006 set, primary screen (AID 1141); conditions: purified firefly luciferase, SteadyGlo luminescence, 30 min; higher = more signal, called active from +8 up or from −8 down;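 further: cell-free assay with purified firefly luciferase at 100 ng per well in PBS; test concentration not given here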
Sequence of Luciferin 4-monooxygenase (Photinus pyralis) (P08659 whole entry, looked up): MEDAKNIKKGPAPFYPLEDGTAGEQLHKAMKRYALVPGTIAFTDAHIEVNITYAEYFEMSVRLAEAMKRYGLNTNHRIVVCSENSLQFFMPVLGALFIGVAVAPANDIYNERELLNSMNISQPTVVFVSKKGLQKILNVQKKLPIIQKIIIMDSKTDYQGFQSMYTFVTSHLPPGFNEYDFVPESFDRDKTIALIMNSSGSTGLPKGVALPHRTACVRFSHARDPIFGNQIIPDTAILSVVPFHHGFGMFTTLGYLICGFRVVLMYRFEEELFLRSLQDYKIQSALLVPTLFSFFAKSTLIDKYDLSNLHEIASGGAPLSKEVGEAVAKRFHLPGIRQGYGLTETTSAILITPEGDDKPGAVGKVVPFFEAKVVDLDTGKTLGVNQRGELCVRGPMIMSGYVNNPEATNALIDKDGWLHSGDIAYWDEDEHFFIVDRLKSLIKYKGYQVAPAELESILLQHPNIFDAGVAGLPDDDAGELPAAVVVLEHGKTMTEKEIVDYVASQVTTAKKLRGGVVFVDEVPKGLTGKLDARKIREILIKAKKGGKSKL

[11] = system: Wnt5a (protein binding on small-molecule microarray); test: small molecules binding Wnt5a protein – biophysical, small-molecule microarray, 635/667 nm fluorescence, primary screen (AID 1142); conditions: 635 nm fluorescence, higher = more signal;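 further: fluorescence read at 667 nm with signal to noise per printed feature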
[12] = ATP-based viability of Huh7 replicon cells – cell-based, CellTiter-Glo luminescence, basal, 48 h, cytotoxicity control for HCV replication inhibitor project, primary screen (AID 1143); conditions: higher = more signal, called active from +8 up or from −8 down;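 further: Huh7 hepatoma cells carrying a hepatitis C replication reporter with no stimulus; test concentration not given here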
[13] = Pseudomonas biofilm growth suppression – PAO1 strain, BacTiter-Glo luminescence, LB-PBS, primary screen (AID 1144); conditions: P. aeruginosa PAO1 biofilm, 12 h, higher = more signal
[14] = basal CRE-LacZ reporter activity in PC12 – cell-based, unstimulated, primary screen (AID 1145); conditions: no forskolin, luminescence, 4.5 h, higher = more signal, called active from +8 up or from −8 down
[15] = forskolin-driven CRE-LacZ activity in PC12 – cell-based, CRE-LacZ reporter, forskolin-stimulated, primary screen (AID 1146); conditions: luminescence, 4.5 h, higher = more signal, called active from +8 up or from −8 down;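 further: PC12 cells with 6xCRE LacZ reporter stimulated by forskolin 10 µM; beta-galactosidase reporter signal reflecting CREB driven transcription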
[16] = molecular target: Streptavidin (Streptomyces avidinii) (UniProt P22629); test: compounds binding control protein streptavidin – biophysical, small-molecule microarray, 635/667 nm fluorescence, artefact control for SMM compound annotation, primary screen (AID 1147); conditions: higher = more signal;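 further: signal reflects streptavidin binding to arrayed compounds as a control protein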
Sequence of Streptavidin (Streptomyces avidinii) (P22629 whole entry, looked up): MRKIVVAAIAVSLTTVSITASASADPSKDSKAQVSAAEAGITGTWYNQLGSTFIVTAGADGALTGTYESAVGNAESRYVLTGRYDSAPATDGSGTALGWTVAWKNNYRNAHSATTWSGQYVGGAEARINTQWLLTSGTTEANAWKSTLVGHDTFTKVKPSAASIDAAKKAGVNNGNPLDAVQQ

[17] = probe aInhba binding on compound microarray – biochemical, small-molecule microarray, 635/667 nm fluorescence, primary screen (AID 1148); conditions: higher = more signal;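 further: score merges 667nm spot fluorescence with signal-to-noise for antibody binding to printed compounds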
[18] = molecular target: Torsin-1A (Homo sapiens) (UniProt O14656); test: TOR1A wild-type binding on microarray – cell lysate, small-molecule microarray, lysate, 635/667 nm, primary screen (AID 1149); conditions: COS7 hTOR1A-WT lysate, 635 nm fluorescence, higher = more signal
Sequence of Torsin-1A (Homo sapiens) (O14656 whole entry, looked up): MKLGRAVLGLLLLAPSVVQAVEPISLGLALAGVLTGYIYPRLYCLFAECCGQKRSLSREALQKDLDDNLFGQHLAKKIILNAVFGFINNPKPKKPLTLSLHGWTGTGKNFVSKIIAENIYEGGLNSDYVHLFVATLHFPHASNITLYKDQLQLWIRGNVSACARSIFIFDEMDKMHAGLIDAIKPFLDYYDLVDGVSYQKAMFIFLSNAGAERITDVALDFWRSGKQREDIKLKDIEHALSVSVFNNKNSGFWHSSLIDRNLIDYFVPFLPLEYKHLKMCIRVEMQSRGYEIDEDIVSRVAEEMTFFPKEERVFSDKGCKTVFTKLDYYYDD

[19] = molecular target: Torsin-1A (Homo sapiens) (UniProt O14656); test: torsin A mutant lysate binding on microarrays – cell lysate, small-molecule microarray, COS7 lysate, 635/667 nm fluorescence, primary screen (AID 1150); conditions: COS7 hTOR1A mutant lysate, 635 nm fluorescence, higher = more signal;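 further: score pools 667 nm emission and signal to noise measuring lysate protein binding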
[20] = system: Sonic hedgehog protein (Shh); test: Sonic hedgehog microarray binding compounds – biochemical, small-molecule microarray, 635/667 nm fluorescence, primary screen (AID 1151); conditions: 635 nm fluorescence, higher = more signal;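 further: Shh protein binding to compounds spotted on small-molecule microarray slides; score combines spot fluorescence intensity with signal-to-noise across triplicate slides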

## CCOC(=O)C[C@H]1[C@H](OC(=O)c2ccccc2-c2ccccc2)[C@@H](NC(=O)c2ccccc2)c2cc(OCCCO)ccc2N1C(=O)Cc1ccc(OC)cc1
[1]
  composite z-score: -0.277
[2]
  composite z-score: -0.64
[3]
  composite z-score: 0.0427
[4]
  composite z-score: 0.66
[5]
  composite z-score: -0.0263
[6]
  composite z-score: -0.188
[7]
  z-score: 0.322
[8]
  composite z-score: -0.018
[9]
  composite z-score: 0.564
[10]
  z-score: 0.897 (inactive)
[11]
  composite z-score: -0.105
[12]
  z-score: 0.0692 (inactive)
[13]
  z-score: -0.228 (inactive)
[14]
  z-score: 1.58 (inactive)
[15]
  z-score: 0.0006 (inactive)
[16]
  composite z-score: 0.621
[17]
  composite z-score: -0.154
[18]
  composite z-score: -0.193
[19]
  composite z-score: 0.0375
[20]
  composite z-score: 0.0772

## C=CCNC(=O)[C@H]1[C@@H]2C(=O)O[C@@H](c3ccccc3)[C@@H](c3ccccc3)N2[C@@H](c2ccc(OCCO)cc2)[C@]12C(=O)N(C(=O)OCCOC)c1ccc(C#CC3=CCCCC3)cc12
[1]
  composite z-score: 1.56
[2]
  composite z-score: 1.2
[3]
  composite z-score: 0.485
[4]
  composite z-score: 0.968
[5]
  composite z-score: 1.17
[6]
  composite z-score: 1.25
[7]
  z-score: -0.615
[8]
  composite z-score: 0.949
[9]
  composite z-score: 1.17
[10]
  z-score: -1.77 (inactive)
[11]
  composite z-score: -0.0184
[12]
  z-score: -4.77 (inactive)
[13]
  z-score: 1.09 (inactive)
[14]
  z-score: -0.0647 (inactive)
[15]
  z-score: -0.638 (inactive)
[16]
  composite z-score: 0.716
[17]
  composite z-score: 0.18
[18]
  composite z-score: 0.689
[19]
  composite z-score: 0.868
[20]
  composite z-score: 1.32

## COC(=O)C(CC#Cc1ccc2c(c1)[C@]1(C(=O)N2)[C@H](c2ccc(O)cc2)N2[C@H](c3ccccc3)[C@H](c3ccccc3)OC(=O)[C@H]2[C@@H]1C(=O)O)C(=O)OC
[1]
  composite z-score: 0.124
[2]
  composite z-score: 0.56
[3]
  composite z-score: 0.318
[4]
  composite z-score: 0.298
[5]
  composite z-score: 0.879
[6]
  composite z-score: -0.12
[7]
  z-score: -0.233
[8]
  composite z-score: 0.369
[9]
  composite z-score: -0.22
[10]
  z-score: -0.462 (inactive)
[11]
  composite z-score: -0.198
[12]
  z-score: -0.627 (inactive)
[13]
  z-score: -0.191 (inactive)
[14]
  z-score: 0.389 (inactive)
[15]
  z-score: 0.416 (inactive)
[16]
  composite z-score: -0.0974
[17]
  composite z-score: -0.212
[18]
  composite z-score: -0.295
[19]
  composite z-score: 0.168
[20]
  composite z-score: 0.262

## C=CC[C@]1(C(=O)N(C)C)N=C(c2ccc(OCCCO)cc2)O[C@H]1c1ccccc1
[1]
  composite z-score: 0.661
[2]
  composite z-score: 1.23
[3]
  composite z-score: 1.04
[4]
  composite z-score: 0.951
[5]
  composite z-score: 0.915
[6]
  composite z-score: -0.165
[7]
  z-score: -0.259
[8]
  composite z-score: 0.457
[9]
  composite z-score: 0.149
[10]
  z-score: -1.52 (inactive)
[11]
  composite z-score: 0.902
[12]
  z-score: -4.69 (inactive)
[13]
  z-score: -0.87 (inactive)
[14]
  z-score: -0.38 (inactive)
[15]
  z-score: -1.19 (inactive)
[16]
  composite z-score: 0.197
[17]
  composite z-score: 0.0471
[18]
  composite z-score: 0.62
[19]
  composite z-score: 1.27
[20]
  composite z-score: 0.757

## C[N+](C)(C)CCCCCCNC(=O)[C@@H]1C[C@@H]2C(=O)NCC(=O)N2[C@@H]1c1cccc(OCCO)c1
[1]
  composite z-score: 1.4
[2]
  composite z-score: 0.044
[3]
  composite z-score: 1.18
[4]
  composite z-score: 0.615
[5]
  composite z-score: 1.38
[6]
  composite z-score: 1.33
[7]
  z-score: -0.842
[8]
  composite z-score: 1.28
[9]
  composite z-score: 0.571
[10]
  z-score: 0.801 (inactive)
[11]
  composite z-score: 0.338
[12]
  z-score: -3.36 (inactive)
[13]
  z-score: -1.82 (inactive)
[14]
  z-score: -0.797 (inactive)
[15]
  z-score: -0.933 (inactive)
[16]
  composite z-score: -0.357
[17]
  composite z-score: -0.0986
[18]
  composite z-score: 0.335
[19]
  composite z-score: -0.371
[20]
  composite z-score: 2.16

## O=C1N(Cc2ccccc2)c2ccccc2[C@H]2OC(c3ccc(OCCCO)cc3)=N[C@@]12CCS(=O)(=O)c1ccccc1
[1]
  composite z-score: 1.68
[2]
  composite z-score: 1.25
[3]
  composite z-score: 1.06
[4]
  composite z-score: 0.984
[5]
  composite z-score: 1.2
[6]
  composite z-score: 1.36
[7]
  z-score: -1.26
[8]
  composite z-score: 0.689
[9]
  composite z-score: 0.726
[10]
  z-score: -0.202 (inactive)
[11]
  composite z-score: 0.889
[12]
  z-score: -4.05 (inactive)
[13]
  z-score: -1.19 (inactive)
[14]
  z-score: 2.96 (inactive)
[15]
  z-score: -1 (inactive)
[16]
  composite z-score: 0.211
[17]
  composite z-score: 0.166
[18]
  composite z-score: 0.795
[19]
  composite z-score: 0.591
[20]
  composite z-score: 2.09

## [N-]=[N+]=NCc1ccccc1[C@H]1OC(c2ccc(OCCCO)cc2)=N[C@@]1(Cc1ccccc1)C(N)=O
[1]
  composite z-score: 1.85
[2]
  composite z-score: 1.24
[3]
  composite z-score: 0.5
[4]
  composite z-score: 1.04
[5]
  composite z-score: 0.405
[6]
  composite z-score: -0.135
[7]
  z-score: 2.44
[8]
  composite z-score: -0.572
[9]
  composite z-score: 1.37
[10]
  z-score: -1.89 (inactive)
[11]
  composite z-score: 0.765
[12]
  z-score: -1.18 (inactive)
[13]
  z-score: -0.293 (inactive)
[14]
  z-score: 0.479 (inactive)
[15]
  z-score: -1.43 (inactive)
[16]
  composite z-score: 2.31
[17]
  composite z-score: 0.278
[18]
  composite z-score: 0.217
[19]
  composite z-score: 0.65
[20]
  composite z-score: -1.13

## CCC[C@@H]1C[C@@]1(CCC)[C@@H](NC(=O)c1cccs1)c1ccc(Cl)cc1
[1]
  composite z-score: -0.449
[2]
  composite z-score: -0.375
[3]
  composite z-score: -0.352
[4]
  composite z-score: 0.7
[5]
  composite z-score: -1.42
[6]
  composite z-score: -0.639
[7]
  z-score: -0.101
[8]
  composite z-score: -1.69
[9]
  composite z-score: 0.152
[10]
  z-score: -2.2 (inactive)
[11]
  composite z-score: -0.551
[12]
  z-score: -2.21 (inactive)
[13]
  z-score: 0.803 (inactive)
[14]
  z-score: 1.15 (inactive)
[15]
  z-score: -0.127 (inactive)
[16]
  composite z-score: -0.7
[17]
  composite z-score: -0.211
[18]
  composite z-score: -0.312
[19]
  composite z-score: -0.412
[20]
  composite z-score: -0.949

## CN1C(=O)C2C=CC(C(O)c3ccc(F)cc3)N(N3CCCCC3)C2C1=O (stereo not given)
[1]
  composite z-score: 2.59
[2]
  composite z-score: 0.978
[3]
  composite z-score: 1.34
[4]
  composite z-score: 0.167
[5]
  composite z-score: 0.0756
[6]
  composite z-score: -0.627
[7]
  z-score: -0.0964
[8]
  composite z-score: -1.21
[9]
  composite z-score: 1.38
[10]
  z-score: 0.0216 (inactive)
[11]
  composite z-score: 0.442
[12]
  z-score: 1 (inactive)
[13]
  z-score: -0.273 (inactive)
[14]
  z-score: 1.01 (inactive)
[15]
  z-score: -0.523 (inactive)
[16]
  composite z-score: 0.428
[17]
  composite z-score: 0.838
[18]
  composite z-score: 0.759
[19]
  composite z-score: 0.531
[20]
  composite z-score: -0.846
